Experimental data published in PubChem BioAssay (NCI).
Compounds without any hit were thinned out: in the full panel of roughly 83,000, 20% have a hit.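 The test compound was applied at a single concentration to cells in 96-well plates for 48 hours, and percent growth was recorded.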 Active and inactive are the calls of the source. How the source made its calls: active means growth percent below 10; inactive means the rest.

Tests used:
Assay in all cases: NCI-60 one-dose screen, 48 h (100 = growth as untreated, 0 = no growth, -100 = all killed)
Settings in all cases: 10 µM unless noted
DU-145 prostate = system: DU-145 prostate
K-562 leukemia = system: K-562 leukemia
MALME-3M melanoma = system: MALME-3M melanoma
MDA-MB-231 breast = system: MDA-MB-231 breast
RXF 393 renal = system: RXF 393 renal
SF-268 CNS = system: SF-268 CNS
SF-295 CNS = system: SF-295 CNS
SF-539 CNS = system: SF-539 CNS
UACC-257 melanoma = system: UACC-257 melanoma
M14 melanoma = system: M14 melanoma
HCT-15 colon = system: HCT-15 colon
HT29 colon = system: HT29 colon
SNB-75 CNS = system: SNB-75 CNS
SNB-19 CNS = system: SNB-19 CNS
U251 CNS = system: U251 CNS
PC-3 prostate = system: PC-3 prostate
SK-MEL-5 melanoma = system: SK-MEL-5 melanoma
UACC-62 melanoma = system: UACC-62 melanoma
LOX IMVI melanoma = system: LOX IMVI melanoma
SK-MEL-28 melanoma = system: SK-MEL-28 melanoma

Measured: growth

CNC(=O)c1cc(Oc2cccc3nc(NC(=O)Nc4cc(C(F)(F)F)ccc4Cl)ccc23)ccn1
inactive: DU-145 prostate 78.6% | K-562 leukemia 80.9% | MALME-3M melanoma 69.2% | MDA-MB-231 breast 49.1% | RXF 393 renal 73.7% | SF-268 CNS 74.9% | SF-295 CNS 106% | SF-539 CNS 32.6% | UACC-257 melanoma 98.3% | M14 melanoma 95.1% | HCT-15 colon 90% | HT29 colon 89.8% | SNB-75 CNS 68.9% | SNB-19 CNS 102% | U251 CNS 70.4% | PC-3 prostate 96.5% | SK-MEL-5 melanoma 80.2% | UACC-62 melanoma 96.3% | LOX IMVI melanoma 63.9% | SK-MEL-28 melanoma 92.4%

Nc1nc2c(c3ncccc13)C(c1cccc(Cl)c1)Cc1ncccc1-2 (stereo not given)
active: SF-295 CNS 0.813% | SF-539 CNS -19.9% | M14 melanoma 6.41% | HT29 colon 2.28%
inactive: DU-145 prostate 21.5% | K-562 leukemia 14% | MALME-3M melanoma 67.7% | MDA-MB-231 breast 28.8% | RXF 393 renal 10.7% | SF-268 CNS 45.6% | UACC-257 melanoma 63.6% | HCT-15 colon 22.2% | SNB-75 CNS 32.5% | SNB-19 CNS 21.1% | U251 CNS 16% | PC-3 prostate 18.3% | SK-MEL-5 melanoma 29.3% | UACC-62 melanoma 22.1% | LOX IMVI melanoma 36.8% | SK-MEL-28 melanoma 63.9%

Cc1ccc(S(=O)(=O)c2nc(-c3ccccc3)oc2Sc2nc3ccccc3s2)cc1
inactive: DU-145 prostate 100% | K-562 leukemia 42.9% | MALME-3M melanoma 66.4% | MDA-MB-231 breast 75.3% | RXF 393 renal 77.3% | SF-268 CNS 58.3% | SF-295 CNS 92.1% | SF-539 CNS 93.3% | UACC-257 melanoma 101% | M14 melanoma 13.4% | HCT-15 colon 44.8% | HT29 colon 94.2% | SNB-75 CNS 70.8% | SNB-19 CNS 100% | U251 CNS 90.5% | PC-3 prostate 97.2% | SK-MEL-5 melanoma 53.3% | UACC-62 melanoma 80.3% | LOX IMVI melanoma 24.6% | SK-MEL-28 melanoma 109%

CCN1CCN(C(=O)[C@]23CC[C@@H](C)[C@H](C)[C@@H]2C2=CC[C@@H]4[C@@]5(C)C/C(=C/c6cccnc6)C(=O)C(C)(C)[C@@H]5CC[C@@]4(C)[C@]2(C)CC3)CC1
inactive: DU-145 prostate 48% | MALME-3M melanoma 12% | MDA-MB-231 breast 34.7% | SF-268 CNS 51% | SF-295 CNS 37.3% | UACC-257 melanoma 26% | M14 melanoma 40.9% | HCT-15 colon 15.2% | HT29 colon 12.1% | SNB-75 CNS 27.6% | SNB-19 CNS 45.9% | U251 CNS 27.9% | PC-3 prostate 16.7% | UACC-62 melanoma 33.8% | LOX IMVI melanoma 14.9% | SK-MEL-28 melanoma 37.4%
active: K-562 leukemia 6.46% | RXF 393 renal 3.08% | SF-539 CNS 8.77% | SK-MEL-5 melanoma -23.4%

C=CC(=O)Nc1ccc(Nc2nccc(-c3ccc(N4CCCC4)c(C#N)c3)n2)cc1
inactive: DU-145 prostate 36.8% | K-562 leukemia 16.6% | MDA-MB-231 breast 60.9% | SF-268 CNS 43.9% | SF-539 CNS 51.1% | UACC-257 melanoma 39.4% | SNB-75 CNS 15.4% | SNB-19 CNS 41.5% | PC-3 prostate 23.6% | SK-MEL-5 melanoma 15.4% | UACC-62 melanoma 52.9% | LOX IMVI melanoma 69.4%
active: MALME-3M melanoma -41.8% | RXF 393 renal -54.5% | SF-295 CNS -36.9% | M14 melanoma 3.42% | HCT-15 colon -36.7% | HT29 colon 2.55% | U251 CNS 5.57% | SK-MEL-28 melanoma -46.1%

Cn1c(=O)c2[nH]c(SCC(=O)Nc3ccc(C(=O)/C=C/c4ccccc4Cl)cc3)nc2n(C)c1=O
inactive: DU-145 prostate 102% | K-562 leukemia 84.4% | MALME-3M melanoma 112% | MDA-MB-231 breast 106% | RXF 393 renal 105% | SF-268 CNS 89.7% | SF-295 CNS 90.5% | SF-539 CNS 101% | UACC-257 melanoma 86.1% | M14 melanoma 99.5% | HCT-15 colon 92.5% | HT29 colon 119% | SNB-75 CNS 77.1% | SNB-19 CNS 97.1% | U251 CNS 91.9% | PC-3 prostate 93.4% | SK-MEL-5 melanoma 90% | UACC-62 melanoma 95.6% | LOX IMVI melanoma 96.4% | SK-MEL-28 melanoma 99.9%

O=C1C(Nc2ccccn2)=C(I)C(=O)c2ncccc21
active: DU-145 prostate -93.6% | K-562 leukemia 1.75% | MALME-3M melanoma -99.6% | MDA-MB-231 breast -31.8% | RXF 393 renal -60.8% | SF-268 CNS -33.1% | SF-295 CNS -31.6% | SF-539 CNS -98% | UACC-257 melanoma -27.9% | M14 melanoma -84.5% | HCT-15 colon -60% | HT29 colon -14.5% | SNB-75 CNS -94.3% | SNB-19 CNS 0% | U251 CNS -82.4% | PC-3 prostate 6.61% | SK-MEL-5 melanoma -98.9% | UACC-62 melanoma -68% | LOX IMVI melanoma -72.7% | SK-MEL-28 melanoma -36.7%

CCCCCCCCCCCCCCCCCCOc1ccccc1CC(=O)NCC[N+]1(C)CCCCC1
inactive: DU-145 prostate 68.7% | K-562 leukemia 34.2% | MALME-3M melanoma 44.9% | MDA-MB-231 breast 36.6% | RXF 393 renal 18.4% | SF-268 CNS 34% | SF-295 CNS 90.2% | SF-539 CNS 84% | UACC-257 melanoma 88.3% | M14 melanoma 68.3% | HCT-15 colon 95.7% | HT29 colon 12.8% | SNB-75 CNS 61.4% | SNB-19 CNS 36.7% | U251 CNS 16.3% | SK-MEL-5 melanoma 82.1% | UACC-62 melanoma 44.6% | LOX IMVI melanoma 53.6% | SK-MEL-28 melanoma 76.2%
active: PC-3 prostate 8.74%

CCc1n(Cc2ccc3ccccc3n2)cc[n+]1Cc1ccc2ccccc2n1
active: MALME-3M melanoma -9.45% | UACC-257 melanoma -16.5% | HT29 colon -4.83% | SK-MEL-5 melanoma -36.3%
inactive: DU-145 prostate 51.7% | K-562 leukemia 24.9% | MDA-MB-231 breast 31.1% | RXF 393 renal 46.6% | SF-268 CNS 29.6% | SF-295 CNS 64.7% | SF-539 CNS 24.5% | M14 melanoma 46.6% | HCT-15 colon 92.2% | SNB-75 CNS 29.5% | SNB-19 CNS 20.9% | U251 CNS 12.3% | PC-3 prostate 19% | UACC-62 melanoma 12.4% | LOX IMVI melanoma 26.1% | SK-MEL-28 melanoma 15.9%

CC1=C2[C@@H](CC1)[C@]1(C)O[C@@](C3CCCCC3)(C[C@H]1OC(=O)CO)[C@H]2OC(=O)/C=C/c1ccccc1
inactive: DU-145 prostate 89.3% | K-562 leukemia 63.5% | MALME-3M melanoma 79.5% | MDA-MB-231 breast 86.4% | RXF 393 renal 39.9% | SF-268 CNS 31.9% | SF-295 CNS 86.5% | SF-539 CNS 102% | UACC-257 melanoma 84.5% | M14 melanoma 91.6% | HCT-15 colon 77.9% | HT29 colon 62.7% | SNB-75 CNS 72.6% | SNB-19 CNS 91.4% | U251 CNS 73.9% | PC-3 prostate 53.2% | SK-MEL-5 melanoma 87.3% | UACC-62 melanoma 62.5% | LOX IMVI melanoma 82.6% | SK-MEL-28 melanoma 101%

COc1ccc(C(=O)Cn2c(C(=O)c3ccc(OC)cc3)nc3ccccc32)cc1
active: K-562 leukemia 7.61% | SF-295 CNS 1.78% | M14 melanoma -2.49%
inactive: DU-145 prostate 54.6% | MALME-3M melanoma 37.2% | MDA-MB-231 breast 27.8% | RXF 393 renal 20.4% | SF-268 CNS 44.5% | SF-539 CNS 19.4% | UACC-257 melanoma 48.5% | HCT-15 colon 15.9% | HT29 colon 14.9% | SNB-75 CNS 10.4% | SNB-19 CNS 48.8% | U251 CNS 18.3% | PC-3 prostate 34.2% | SK-MEL-5 melanoma 23.5% | UACC-62 melanoma 13.9% | LOX IMVI melanoma 38.8% | SK-MEL-28 melanoma 42.8%

C#CCO[C@H]1CC(CC#C)(CC#C)C(=O)[C@@H]2[C@H]1[C@H]1C[C@@H]3[C@@]4(C)CCC[C@@](C)(C(=O)OC)[C@@H]4CC[C@@]23C=C1C(C)C
active: MALME-3M melanoma -35.9% | LOX IMVI melanoma -86.6%
inactive: DU-145 prostate 97.7% | K-562 leukemia 88.9% | MDA-MB-231 breast 89.3% | RXF 393 renal 102% | SF-268 CNS 92.9% | SF-295 CNS 101% | SF-539 CNS 85.4% | UACC-257 melanoma 94.3% | M14 melanoma 95.5% | HCT-15 colon 98.2% | HT29 colon 55.7% | SNB-75 CNS 93.9% | SNB-19 CNS 93.4% | U251 CNS 96.3% | PC-3 prostate 58.8% | SK-MEL-5 melanoma 101% | UACC-62 melanoma 78.6% | SK-MEL-28 melanoma 99.1%

O=S(=O)(NCCNc1nccc(-c2c(-c3ccc(F)c(O)c3)nc3sccn23)n1)c1ccc(F)cc1
active: MALME-3M melanoma 5.92% | RXF 393 renal -4.56% | SK-MEL-5 melanoma -41.5% | UACC-62 melanoma 4.93%
inactive: DU-145 prostate 34.4% | K-562 leukemia 14.7% | MDA-MB-231 breast 25.5% | SF-268 CNS 37.3% | SF-295 CNS 53.4% | SF-539 CNS 44.3% | UACC-257 melanoma 32.1% | M14 melanoma 15.5% | HCT-15 colon 29.9% | HT29 colon 16.7% | SNB-75 CNS 64.1% | SNB-19 CNS 59.1% | U251 CNS 45.5% | PC-3 prostate 29.9% | LOX IMVI melanoma 16.6% | SK-MEL-28 melanoma 20.5%

CSc1nc(C)c([N+](=O)[O-])c(N)n1
inactive: DU-145 prostate 109% | K-562 leukemia 91% | MALME-3M melanoma 104% | MDA-MB-231 breast 96.5% | RXF 393 renal 114% | SF-268 CNS 105% | SF-295 CNS 109% | SF-539 CNS 104% | UACC-257 melanoma 84.7% | M14 melanoma 91.8% | HCT-15 colon 107% | HT29 colon 85.4% | SNB-75 CNS 98.7% | SNB-19 CNS 96.9% | U251 CNS 87.9% | PC-3 prostate 85.3% | SK-MEL-5 melanoma 102% | UACC-62 melanoma 98% | LOX IMVI melanoma 96.7% | SK-MEL-28 melanoma 120%
